Compounds with a hit are over-represented: about 3.6% of the library has one in this group of screens.
Anthrax LF inh2 = inhibitors of Bacillus anthracis lethal factor protease | P15917 | hit rate 0.12% among 360,000 | multiplex microsphere protease cleavage assay, LF | inhibition, % at 10 µM; further: plate controls were buffer without enzyme for full effect and enzyme alone for no effect
MazEF act = MazEF (E. coli) toxin RNase activation; P0AE70; FAM/BHQ RNA-DNA oligo cleavage fluorescence, 5 h; activation, % at 20 µM; hit rate 0.32% among 350,000; AID 504720; in the data active means activation above about 50%
Target sequence (P0AE70 whole entry, looked up): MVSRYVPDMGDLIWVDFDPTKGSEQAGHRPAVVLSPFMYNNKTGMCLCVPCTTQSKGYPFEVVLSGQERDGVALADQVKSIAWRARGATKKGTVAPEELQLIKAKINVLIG
BoNT F protease = blocks Botulinum neurotoxin F light chain protease; Multiplex microsphere protease cleavage assay, flow cytometry; inhibition, % at 10 µM; hit rate 0.22% among 360,000; AID 588497; in the data active means inhibition above about 35%, passing the limit was not always enough; inconclusive means no clear call, values can overlap the other calls; further: plate controls were buffer without enzyme for full effect and enzyme alone for no effect
Autofluor counter = compound fluorescence in toxin protease inhibitor counterscreen | fluorescence intensity (no concentration beside the values) | hit rate 3.1% among 360,000 | compound autofluorescence counterscreen, microsphere flow cytometry; active compounds read high; in the data active means fluorescence intensity above about 16000; inconclusive means no clear call, values can overlap the other calls
BoNT-A LC inh2 = inhibitors of Botulinum neurotoxin A light chain protease; inhibition, % at 10 µM; multiplex microsphere protease substrate cleavage, flow cytometry; hit rate 0.17% among 360,000; further: plate controls were buffer without enzyme for full effect and enzyme alone for no effect
An asterisk follows results filed as active; u = inconclusive; x = not tested or not shown. Unless noted, no stated cut-off is given here; in the data, active means inhibition above about 30%; inconclusive means no clear call, values can overlap the other calls; inactive means below that.

SMILES	Anthrax LF inh2	MazEF act	BoNT F protease	Autofluor counter	BoNT-A LC inh2
CCCCCC(=O)Nc1cc(N(C)C)nc2ccccc12	-14	3	9	17328*	6
NS(=O)(=O)c1ccc(CNC(=O)COc2ccc3c4c(c(=O)oc3c2)CCCC4)cc1	-2	165*	-3	5346	-2
Clc1ccc(CSc2ccc(-c3ccccn3)nn2)cc1	-3	-2	-4	4754	-2
Cc1ccccc1NC(=S)N(CCN(C)C)C(C)c1ccccn1 (configuration not stated)	-12	-4	7	19817*	6
COCCn1c(Cc2ccccc2)nnc1SCC(=O)N(C)C	1	3	2	21939*	1
O=C(CSc1ncn[nH]1)N1CCCCC1	-4	0	8	4675	1
Cc1nc(SCC(=O)N2CCCC2=O)nc(C)c1C	0	2	0	2946	-1
Cn1c(=O)c2c(nc(CN3CCCCC3)n2CCc2ccccc2)n(C)c1=O	-2	8	7	2121	0
O=C(NCc1ccc(F)cc1)N1CCN(S(=O)(=O)c2ccccc2F)CC1	6	6	2	3663	-1
COc1ccc2nc(NC(=O)Cn3cnc4c(=O)n(C)c(=O)n(C)c43)sc2c1	-1	5	7	4054	0
COc1cc(OC)c(C(=O)Nc2ccc(S(=O)(=O)Nc3ncccn3)cc2)cc1OC	0	1	5	21604*	4
Cc1cc(Nc2ccc(N(C)C)cc2)n2ncnc2n1	-11	10	-27	3252	-9
Cc1ccc(/C=N/n2c(C)n[nH]c2=S)o1	0	-6	3	22498*	1
Cn1cnnc1SCC(=O)c1ccc2c(c1)OCCO2	-4	-4	-2	16723*	-2
COc1ccc(C2CC(C(F)(F)F)n3nc(C(=O)NCCN4CCOCC4)cc3N2)cc1 (configuration not stated)	-2	10	-4	17087*	-1
CCc1ccc(NC(=S)N(CCOC)C2CCN(C(C)=O)CC2)cc1	26	1	40*	3400	-1
C=C(C)Cn1c(N2CCN(c3ccc(OC)cc3)CC2)nc2c1c(=O)n(C)c(=O)n2C	0	5	-2	3887	0
COc1ccc(-c2nn(-c3ccccc3)cc2/C=C2/SC(=S)N(Cc3ccco3)C2=O)c(C)c1	36*	0	37*	12304	30*
O=C(CN1CC(c2ccccc2)CC1=O)OCc1cccc(Br)c1 (configuration not stated)	-26	0	16	u	u
COc1ccc(-c2nc3cc(C)c(Br)c(C)n3c2Cc2cccc(F)c2)cc1OC	2	x	3	5711	0
Cc1cc(=O)[nH]c(N2CCc3ccccc3C2)n1	1	0	-5	25748*	-5
O=C(CCc1ccc(S(=O)(=O)N2CCOCC2)cc1)Nc1nc(COc2ccccc2)cs1	-1	-7	0	22376*	2
Cc1cc(NC(=O)COC(=O)CSCc2ccc(Cl)c(Cl)c2)no1	0	3	4	22915*	u
Cc1[nH]n(-c2ccccc2)c(=O)c1C=Nc1cccc(F)c1	-6	4	-5	5180	-1
Oc1ccc(Cl)cc1/C=C/c1ccc2cccc(O)c2n1	2	60*	-15	4138	0
SMILES	Anthrax LF inh2	MazEF act	BoNT F protease	Autofluor counter	BoNT-A LC inh2
Cn1c(=O)c2c(ncn2CC(=O)Nc2nc(-c3ccccc3Cl)cs2)n(C)c1=O	-10	74*	-25	5439	-1
N#Cc1c(NC(=O)CSc2ncn[nH]2)sc2c1CCCCC2	-1	-5	-2	22487*	u
COc1ccc(C2(c3ccc(OC)cc3)NC(=O)N(CC(=O)NCC(C)c3ccccc3)C2=O)cc1 (configuration not stated)	0	-2	0	4191	0
COc1ccccc1N1CCN(Cc2ccco2)CC1	-3	6	11	7355	3
Cn1c(SCC(=O)N2CCc3ccccc3C2)nnc1-c1ccncc1	2	10	3	9365	1
CCOC(=O)c1c(CN2CCN(CCO)CC2)n(C)c2cc(Br)c(OC)cc12	-1	0	-2	23678*	0
O=C(C=Cc1ccc2c(c1)OCO2)C1CC1	-5	4	-8	3944	0
C=CCNC(=S)NNC(=O)c1ccc(OC(C)C)cc1	-9	9	-12	9572	-1
CCCCn1nnnc1NCc1cc(OC)c(OC)cc1OC	0	7	0	16650*	0
COc1ccc(C2c3ccc(O)cc3Oc3ncn(CCN4CCOCC4)c(=N)c32)cc1 (configuration not stated)	-7	-49	3	4720	0
COc1ccc(CNC(=O)CN(C(=O)c2csnn2)c2cccc3ccccc23)cc1	10	2	-16	3693	3
Cc1nc2ccc(NC(=O)c3cccc(C(F)(F)F)c3)cc2o1	0	5	0	22143*	0
CC(=O)N(C)c1ccc(NC(=O)c2ccccc2C(=O)O)cc1	-1	-1	3	21123*	u
O=C(C1CC(c2ccc(F)cc2)=NO1)N1CCCCC1 (configuration not stated)	-1	2	1	22237*	0
CCOCCCNS(=O)(=O)c1ccc2c(c1)oc(=O)n2CC(=O)OCC	-10	1	-1	23318*	1
CCn1nc(C)c(NC(=O)c2cc(Br)ccc2Cl)c1C	-5	-3	-1	19900*	0
O=C(NS(=O)(=O)Nc1ccc(Cl)cc1)c1c[nH]c2ccccc12	-2	9	2	5462	1
COc1cccc(-n2c(O)c(C=NCc3ccc4c(c3)OCO4)c(=O)[nH]c2=O)c1	0	0	0	22432*	0
CCOC(=O)/C(=C\C=C1/Sc2cc(OCC)c(OCC)cc2N1CC)C(C)=O	21	272*	49*	33036*	19
Cc1ccc(S(=O)(=O)N2CCOCC2)cc1C(=O)OCC(=O)N(Cc1ccccc1)C(C)C	-4	2	-2	8442	0
C/C(=N\Nc1nc(N)cc(Cl)n1)c1cccc([N+](=O)[O-])c1	1	-6	1	22572*	-1
COc1ccc(-c2ccc(-c3nnc(-c4cc(OC)ccc4OC)o3)cc2)cc1	1	7	0	22687*	u
COc1ccc2[nH]c(=O)c(C(c3nnnn3C3CCCC3)N3CCN(Cc4ccc5c(c4)OCO5)CC3)cc2c1 (configuration not stated)	-4	-18	3	5893	2
CN1C=CC=C/C1=C1\SC(=S)N(C2CCCCC2)C1=O	-4	-5	3	21024*	u
CCOc1cc(/C=C2/C(=N)N3C(=NC2=O)SN=C3S(=O)(=O)C(C)C)ccc1OC(=O)c1ccco1	0	62*	-1	6340	2
